This is an account of results in the supplement of paper PMC6555819.

This assay relates to VDR:RXRa (NR concentration 270 nM, RXRa partner concentration 90 nM). In words: PBM binding z-score (relative to random genomic background probes); higher = stronger binding; sequences stand for … in GC…GCGATTGACAGCGTAGAATGAAGG
On the procedure:
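Protein-binding microarray (Agilent 4x180K custom design, double-stranded 60-nt probes: 5' GC cap, 34-nt variable region, 24-nt constant primer region; full probe sequence given). Purified or IVT nuclear receptor:RXRα heterodimers (3:1 NR:RXRα, mostly 270:90 nM) or homodimers were incubated for 1 h in PBS with 2% milk and no ligand, then detected with Alexa488 antibodies. Fluorescence from o1-orientation probes (~5 replicates averaged) was converted to z-scores against 500 random hg19 background probes. Variable regions are seed direct-repeat (DR0–DR5) sites, all their single-nucleotide variants and half-site ablations.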
Sequence TTACCAAGGTGAAGCTCGTTGATCCCTCTGTAGA displayed a PBM binding z-score of -0.103.
In the case of AGTCAAAGTTAATCTAGGTAACGTAAGATATGCT it was -0.0868; in that of CGTCCAAGGTCAGTAGGTCAGTGAAAGCGACGTG, 3.29; in that of CCTCGGAAGACAGAAGGTCAGAGCTGTCCGCTTT, 1.01.
With CCTATTTGGTCAGGAGGTCACACACCGGATATGA the figure was 4.05; with AGAATGAGATTATTAAGATCAGGGAATTGCGGTC, -0.494.
The sequence TCTAGTTGGTCAAAGGTCACAAACTCGAAATGCG gave a PBM binding z-score of 5.17.
With ACTATTAGTTTACTTAGGGCAACCGATACGACGC the figure was 0.639; with ACTATTAGTTGACTTATGGCAACCGATACGACGC, 0.458; with CTTCCAAGGTCAGCAGGTCAGTGAAAGCGACGTG, 4.03.
With CTACCAACGTGAACAAGGTCGTTGATTACTATTC the figure was 2.05; with TCATATAGGTAAAAGGCGAAAGTCGGTGTGGTAA, 0.679; with CGAACTAGGTCATCCAGTACAGTGAATACATTGA, 5.08.
In the case of TCTACTAGTTGATTAGGGCAACCGAAACAGCGGA it was 0.208.
With CTCGAAAGGTCGGTTGAGGTGGGTATACGGATAA, the PBM binding z-score was 1.63.
With CCTACTGGCCCATCAGGTCATTGATATCAACGTT the figure was 1.78; with ATCGCTAGGTAACCAAGTTCAGTGAATGCCGAAC, 3.74; with ATCTCTACGTAACAAGTTCAGTGAAAGAGAGGAC, 1.38.
With TCTATTAGTTGAAGGGCACCCGACGAGTCCGTTT the figure was 1.02; with ATCTCTTGGTAAGACTCAGTTCAGTGAAGAACGC, 0.946.
In the case of CCGACTTGGGCAAGGTTACCATAACGCACAGCCA it was 0.176; in that of ATCGAAAGGTCGACGAGGTTAGTATACACCGTTT, 6.41; in that of GTACCAAGGTCAATAGGTCGTTGATGAGTAGGCG, 4.69.
Consider ATCGAAAGGTCGAAGGTGAGGATACCCACCCGAA, for which the PBM binding z-score stood at 2.71.
With CCTTACGGGTCACACCAGGTTATAGCATCGGAGT the figure was 4.89.
With CAAACTAGGTCAAAGGTTAAAGTCGAGCCAACCA the figure was 4.87.
With GCGACTGGGGCAAGGCAGGTTACCATAAGGTTGG the figure was -0.166; with AGAACGAGGGCACGCTGAGTTGATAGTAGAGTAG, 2.38.
The sequence TCGAGTAGGTTAGTCGGGGCATCCAGCCAACATA showed a PBM binding z-score of 1.5.
With GCTACTAGGTCAACTGATGGTCAGCTAAAGCTCG the figure was 1.79; with TCCTGTAGATCAAGCAGGTTAAGAAAGCCTGAGT, 0.503; with CGTCCAAGGTCAATGCTAGGTCAGTGATAGCATT, 4.92.
On to TCTCGGAGGACTCGAAAGGTCAGAGCTCGACATC, for which the PBM binding z-score stood at 2.4.
For the sequence CCTGCTAGGTCATGGTCTGCTAATCTACAGTATG, the PBM binding z-score is 1.58.
With TCTTGTAGATAAAGCAGGTTAAGAAAGCCTGAGT the figure was 0.751; with CTTGCTAGGTCAATGGTCAGCTAAAGCAGCTCGC, 0.921.
In the case of GCGACTGGGGCAAAGAAGGTTACCATAAGGTTGG it was 0.733.
In the case of ATCGTAAGGTCGAAGGTGAGTATACCCACCCGAA it was 2.04; in that of ATATGTATGTTACATCCGGGTCATTCAGGCTATG, 3.02; in that of TCATAAAGGTAATACAGGTGAAAGTCGGCATCTA, 1.72.
